Pf Dd2 growth – P. falciparum Dd2 growth inhibitors, primary screen, SYBR Green fluorescence, single dose replicates; 72 h; active compounds read low; activity change, % at 10 µM; 94,000 tested, 2.3% active; in the data active = activity change below about -80%; inconclusive = no clear call, values can overlap the other calls
C diff growth – C. difficile growth inhibitors, primary screen, HTS | Clostridium difficile clinical isolate growth, OD600, 24 h; active compounds read low | 86,000 tested, 0.25% active | AID 1259249, 2017 | growth activity, negative = inhibition, % at 16 µg/mL (by protocol);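 active = mean growth activity at or below -80% and every replicate also at or below -80%; inconclusive = mean at or below -80% but some replicate above -80%; inactive = mean growth activity above -80%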;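 note: 0% = DMSO wells and -100% = levofloxacin 16 µg/mL wells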
T cruzi growth-1 – T. cruzi intracellular proliferation inhibitors, primary screen, cell-based, beta-gal Tulahuen parasites, NIH3T3 host, luminescence; T. cruzi beta-gal in NIH3T3, GalScreen luminescence, 90 h; inhibition, % at 8.34 µM; 77,000 tested, 5.9% active;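 active = mean inhibition above about 93%, with at least 55% of replicates each passing it, limit read from the data, passing the limit was not always enough; inconclusive = only one of those two conditions holds; inactive = neither condition holds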
T cruzi growth-2 – T. cruzi intracellular proliferation inhibitors, confirmation, cell-based, NIH3T3 host, beta-gal parasite, luminescence, cherry-pick; T. cruzi beta-gal in NIH3T3, GalScreen luminescence, 90 h; 5,600 tested, 72% active; shares compounds with T cruzi growth-1; AID 651739, 2012; inhibition, % at 8.35 µM;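 active = mean replicate inhibition above about 95% and at least 55% of replicates individually reaching it, limit read from the data; inconclusive = only one of the two criteria is met; inactive = neither criterion is met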
T cruzi growth-3 – inhibitors of intracellular T. cruzi replication, confirmation, NIH3T3 host cells, beta-gal parasites, cherry-pick, set 2; shares compounds with T cruzi growth-1; T. cruzi beta-gal in NIH3T3, GalScreen luminescence, 90 h; inhibition, % at 2.09 µM; 5,600 tested, 21% active; AID 651740, 2012;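 active = mean inhibition above about 95%, with at least 55% of replicates also reaching it, limit read from the data; inconclusive = meets just one of the two conditions; inactive = meets neither condition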;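 note: plate controls were neutral control median for no effect and positive control median for full effect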
3T3 cytotox – cytotoxicity in mouse NIH/3T3 fibroblasts, confirmation, cytotoxicity control for T. cruzi proliferation inhibitor project, cell-based, cherry-pick, single point; shares compounds with T cruzi growth-1; NIH/3T3 viability, CellTiter-Glo ATP luminescence, 90 h; cytotoxicity (signal decrease), % at 8.35 µM; 5,600 tested, 14% active; AID 651742, 2012;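 active = mean signal decrease across replicates above about 35% based on untreated-well scatter, with enough replicates individually passing, limit read from the data; inconclusive = no rule stated though some were filed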;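 note: 0% = median of neutral control wells and 100% = median of positive control wells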
NIH3T3 tox 2 – NIH/3T3 fibroblast cytotoxicity, confirmation, cytotoxicity control, cell-based, cherry-pick, single point, set 2; 5,600 tested, 56% active; inhibition, % at 24.9 µM; shares compounds with T cruzi growth-1; NIH/3T3 viability, CellTiter-Glo ATP luminescence, 90 h;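 active = mean loss of cell viability signal at or above a set limit, and enough replicates individually reaching it; inconclusive = meets only the mean limit or only the replicate share; inactive = meets neither condition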;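 note: 0% = median of neutral control wells and 100% = median of positive control wells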
Active calls of the source: *; ? = inconclusive; · = not tested or not shown. Hits are enriched below; roughly 6.7% of the tested compounds scored in any of these assays.

SMILES	Pf Dd2 growth	C diff growth	T cruzi growth-1	T cruzi growth-2	T cruzi growth-3	3T3 cytotox	NIH3T3 tox 2
C[C@H](CO)N1C[C@H](C)[C@@H](CN(C)CC2CCCCC2)Oc2ccc(NS(=O)(=O)c3ccc(Cl)cc3)cc2CC1=O	-52.8	10.5	94.2	·	·	·	·
COc1ccc2c3c(n(C)c2c1)[C@@H](CO)N(C(=O)CN(C)C)CC31CCN(C(=O)CN(C)C)CC1	13.8	1.8	·	·	·	·	·
Cc1ccc(S(=O)(=O)Nc2ccc3c(c2)C(=O)N([C@@H](C)CO)C[C@@H](C)[C@@H](CN(C)S(=O)(=O)c2ccc(C)cc2)OCCCC[C@@H](C)O3)cc1	-56.4	·	91.3	·	·	·	·
COc1ccccc1-c1ccc([C@@H]2[C@@H](CO)N(C(=O)C3CC3)[C@H]2C#N)cc1	3.0	9.5	105.4*	73.0	7.8	-21.3	6.7
CN1c2ccc(-c3cccc(C#N)c3)cc2[C@@H]2[C@@H](CCN2S(=O)(=O)c2ccc(F)cc2)[C@@H]1CO	-14.2	3.0	105.2*	93.6	77.6	44.6*	22.0
OC[C@@H]1Nc2ccc(C3=CCCCC3)cc2[C@@H]2[C@H]1CCN2Cc1nccs1	-78.2	-0.8	·	·	·	·	·
CN(C)c1ccc2c(c1)[C@H]1C[C@@H](CC(=O)N3CCCCC3)O[C@@H](CO)[C@H]1O2	6.3	2.9	·	·	·	·	·
C[C@H]1CCCCO[C@@H](CN(C)C(=O)Nc2ccc(F)cc2)[C@@H](C)CN([C@@H](C)CO)C(=O)c2cc(NS(C)(=O)=O)ccc2O1	25.2	-5.7	3.8	·	·	·	·
N#C[C@H]1[C@@H](c2ccc(C#CC3CCCC3)cc2)[C@H](CO)N1C(=O)Cc1ccccn1	-51.4	-0.7	·	·	·	·	·
CC=Cc1ccc2n(c1=O)C[C@@H]1[C@@H](CO)[C@H](C(=O)N3CCc4ccccc4C3)[C@H]2N1CC (mixture of isomers)	·	0.7	-71.1	·	·	·	·
CCC(=O)N1[C@H](CO)[C@H](c2ccccc2)C12CN(C(=O)c1ccc(F)cc1)C2	24.9	-5.0	·	·	·	·	·
C[C@H](CO)N1C[C@H](C)[C@H](CN(C)C(=O)Nc2ccc(F)cc2)Oc2ccc(NC(=O)c3ccncc3)cc2C1=O	16.4	8.5	-1.2	·	·	·	·
COc1ccc(S(=O)(=O)N[C@H]2C=C[C@@H](CC(=O)NCCc3ccncc3)O[C@H]2CO)cc1	1.7	3.8	-6.5	·	·	·	·
CN(C)CC(=O)N1[C@H](C#N)[C@@H](c2ccc(C#CC3CC3)cc2)[C@@H]1CO	4.1	3.4	83.9	·	·	·	·
C[C@H](CO)N1C[C@H](C)[C@H](CN(C)C(=O)Cc2ccccc2)OCCCC[C@H](C)Oc2ccc(NC(=O)C3CCCCC3)cc2C1=O	-25.2	-9.0	49.3	·	·	·	·
O=C(C[C@@H]1CC[C@@H]2[C@H](COC[C@@H](O)CN2Cc2ccc3c(c2)OCO3)O1)Nc1ccc(-c2ccccc2)cc1	-45.6	63.5	102.2*	97.1*	94.7	36.3*	50.8*
COc1cccc(-c2ccc([C@@H]3[C@@H](CO)N4CCCCN(C(=O)NC(C)C)C[C@@H]34)cc2)c1	1.5	-2.4	99.6*	102.1*	24.1	-9.1	?
COCC(=O)Nc1ccc2c(c1)OC[C@H](C)N(Cc1cc(F)ccc1F)C[C@@H](C)[C@H](OC)CN(C)C2=O	9.0	·	96.8*	96.5*	31.2	-7.5	16.4
CO[C@@H]1CN(C)C(=O)c2cc(NC(=O)c3ccc(Oc4ccccc4)cc3)ccc2OC[C@H](C)NC[C@H]1C	-76.0	-4.8	0.7	·	·	·	·
COCC#Cc1ccc([C@H]2[C@@H](CO)N3CCCCN(Cc4cccnc4)C[C@H]23)cc1	-10.7	-0.5	100.4*	96.3*	58.5	5.2	14.0
CO[C@@H]1CN(C)C(=O)c2ccc(NC(=O)c3ccc(F)cc3)cc2OC[C@H](C)N(C(=O)c2ccc(F)cc2)C[C@H]1C	-39.7	·	17.5	·	·	·	·
C[C@@H]1CCCCO[C@@H](CN(C)S(=O)(=O)c2ccc(F)cc2)[C@H](C)CN([C@@H](C)CO)C(=O)c2cc(NC(=O)Nc3ccc(C(F)(F)F)cc3)ccc2O1	10.7	·	100.0*	109.2*	113.6*	-8.0	12.4
CO[C@@H](CN(C)C(=O)c1ccccc1F)[C@@H](C)CN([C@@H](C)CO)S(=O)(=O)c1ccc(C)cc1	9.4	·	35.4	·	·	·	·
C[C@@H]1CN([C@@H](C)CO)C(=O)c2cc(NC(=O)Nc3ccccc3)ccc2O[C@@H](C)CCCCO[C@@H]1CN(C)Cc1ccc2c(c1)OCO2	?	5.1	96.7*	100.6*	37.0	42.2*	33.6*
CC(C)NC(=O)N(C)C[C@@H]1Oc2cc(C#Cc3ccccn3)ccc2S(=O)(=O)N([C@@H](C)CO)C[C@@H]1C	-64.1	4.6	?	30.1	16.1	-17.1	-4.0
SMILES	Pf Dd2 growth	C diff growth	T cruzi growth-1	T cruzi growth-2	T cruzi growth-3	3T3 cytotox	NIH3T3 tox 2
C[C@H](CO)N1C[C@H](C)[C@@H](CN(C)CC2CCCC2)Oc2cc(C3=CCCCC3)ccc2S1(=O)=O	-50.6	6.0	105.9*	97.3*	76.8	13.5	103.4*
CC=Cc1ccc2n(c1=O)C[C@H]1[C@H](CO)[C@@H](C(=O)NCc3ccccc3Cl)N(S(C)(=O)=O)[C@@H]21 (mixture of isomers)	·	-9.0	107.4*	73.7	12.6	-0.3	11.5
O=C(Nc1ccc(Cl)c(Cl)c1)N[C@H]1CC[C@H](CCn2cc(C3CCCCC3)nn2)O[C@@H]1CO	-30.7	2.0	-47.5	·	·	·	·
C[C@@H]1CCCCO[C@@H](CN(C)Cc2ccccc2)[C@H](C)CN([C@H](C)CO)C(=O)c2cc(NC(=O)c3ccncc3)ccc2O1	-40.9	·	?	60.8	38.5	-8.0	-7.1
CO[C@H]1CN(C)C(=O)c2cc(NS(C)(=O)=O)ccc2OC[C@@H](C)N(CC2CCCCC2)C[C@H]1C	9.7	·	-33.8	·	·	·	·
CO[C@H]1CN(C)C(=O)c2ccc(NC(=O)c3ccc(-c4ccccc4)cc3)cc2OC[C@H](C)NC[C@@H]1C	-44.4	-9.3	·	·	·	·	·
CCCC#Cc1cnc2c(c1)C(=O)N([C@H](C)CO)C[C@H](C)[C@H](CN(C)C(=O)C1CCCCC1)O2	-8.6	2.7	68.4	·	·	·	·
C[C@H]1CN([C@@H](C)CO)S(=O)(=O)c2ccc(-c3ccccc3)cc2O[C@@H]1CN(C)Cc1ccccn1	-52.7	-5.3	14.3	·	·	·	·

Compound activity from PubChem BioAssay.
